By AC50 is commonly meant the concentration giving half of the maximal activity seen.

Structures are written as SMILES. Active and inactive are the calls of the source. Rule for the calls: active = hit-call score of the fitted dose curve at least 0.9, where 1 is the maximum; inactive = score below 0.9.

The text below walks through data of PubChem BioAssay (EPA / NIEHS).

The experiment is described as follows: ATG_ISRE_CIS: Attagene CIS-FACTORIAL HepG2 Assay for human Interferon Regulatory Factor 1 (IRF1) binding to an Interferon-Stimulated Response Element (ISRE) (AID 2282948). Particulars: HepG2 ISRE cis-reporter (Attagene), mRNA transcription readout; actives raise or lower the signal. The protocol: ATG_CIS is a cell-based, multiplexed-readout assay that uses HepG2, a human liver cell line, with measurements taken at 24 hours after chemical dosing in a 24-well plate.ATG_ISRE_CIS is one of 52 assay component(s) measured or calculated from the ATG_CIS assay. It is designed to make measurements of mRNA induction, a form of inducible reporter, as detected with fluorescence intensity signals by Reverse transcription polymerase chain reaction (RT-PCR) and Capillary electrophoresis technology.Data from the assay component ATG_ISRE_CIS was analyzed into 1 assay endpoint. This assay endpoint, ATG_ISRE_CIS, was analyzed with bidirectional fitting relative to DMSO as the negative control and baseline of activity. Using a type of inducible reporter, measures of mRNA for gain or loss-of-signal activity can be used to understand the reporter gene at the transcription factor-level as they relate to the gene IRF1. Furthermore, this assay endpoint can be referred to as a primary readout, because this assay has produced multiple assay endpoints where this one serves a reporter gene function. To generalize the intended target to other relatable targets, this assay endpoint is annotated to the dna binding intended target family, where the subfamily is interferon regulatory factors.
Human liver HepG2 cells are transiently transfected with multiple reporter transcription units (MRTUs) in 6-well plates using FuGene 6 reagent (Roche; 3 ml FuGene/1 mg DNA). The MRTU constructs are regulated by a cis-regulating element (promoter). […] A major difference between the CIS and TRANS system is that in CIS activities of endogenous TFs are measured, whereas the TRANS assay evaluates changes in activities of exogenous, chimeric NR-Gal4 proteins. […] At the end of 24 hour incubation, total RNA was isolated using TriZol reagent (Invitrogen). The isolated RNA is then reverse-transcribed using oligo(dT) primer and Mo-MLV reverse transcriptase (Invitrogen) with DNAse I (Ambion) treatment for 30 min. The one-tenth of the produced cDNA was amplified by PCR using Taq DNA polymerase (Invitrogen) and two reporter sequence-specific primers. The PCR products were fluorescently labeled by primer extension with 6-arboxyfluorescein (6-FAM) 5'-labeled reporter sequence-specific primer (2 min at 95 C, 20 s at 68 C and 10 min at 72 C) and these products were digested with 5U of HpaI (New England Biolabs) for 2h at 37 C. The fragments were purified using Qiaquick PCR columns (Qiagen), analyzed on an ABI 3130xL genetic analyzer (Applied Biosystems) with peak positions identified by using a set of X-rhodamine (ROX)-labeled MapMarker1000 molecular weight standards (BioVentures). The raw capillary electrophoresis data was processed using Attagraph software (Attagene).
For `Cc1ccc(OC(=O)CC(C)C)cc1`, the compound was called inactive. `COC(=O)c1ccc2cc(C(=O)OC)ccc2c1`: the compound was called inactive. Still for that read-out and setting: with `CCCCCCCCCCOC(C)=O` the entry was “inactive”. For the compound `Nc1ccc(N)c(Cl)c1`, the AC50 was 45.7 µM (active). In the case of `Cc1ccc(N/N=c2\c(=O)cc/c(=N/Nc3ccc(S(=O)(=O)O)cc3)c2=O)c(C)c1`, the outcome was inactive. As to `COc1ccc(-c2coc3cc(O)ccc3c2=O)cc1`, the outcome was inactive. `O=C(c1ccccc1)c1ccc(O)c(O)c1O`: the result was inactive.

Take `CC/C=C\C/C=C\C/C=C\CCCCCCCC(=O)O`: the AC50 is 69 µM (active). As to `CCOC(=O)[C@H](C)O`, the compound was classed as inactive. Still for that read-out and setting: to `CC(=O)OCCC1CCCCC1` belongs “inactive”. With `CC(=O)C=CC1C(C)=CCC(C)C1(C)C` (stereo not given), the compound was classed as inactive. Regarding `NC(=O)N=NC(N)=O`, the result was inactive.

Consider `NC(=O)c1ccccc1O`, for which the compound was called inactive. The same measure, in the same setting: to `CCCCCC/C=C\CCCCCCCC(=O)O` belongs “inactive”; to `CCCCCc1ccc(Cl)cc1`, “inactive”; to `S=C(NC1CCCCC1)NC1CCCCC1`, “inactive”. As to `Cc1cccc(C(=O)O)c1`, the compound was called inactive. For the compound `Cc1cc(O)c(Cl)c(C)c1Cl`, the compound was classed as inactive. Turning to `O=C(c1ccc(O)cc1)c1ccc(O)cc1O`, the call was inactive. `CNC(=S)NN`: the call was inactive. Still for that read-out and setting: to `CC(=O)Oc1ccc(C)cc1` belongs “inactive”; to `CC(=O)Oc1ccc(C(C)=O)cc1`, “inactive”; to `CCCCCCC1(C)CCC(=O)O1` (stereo not given), “inactive”. On the same count and under the same terms, with `C#CC1(O)CC[C@H]2[C@@H]3CCC4=CCCC[C@@H]4[C@H]3CC[C@@]21C` (stereo not given in full) the entry was “inactive”; with `CCCCCCCCCCc1ccccc1`, “inactive”. Same read-out and setting: with `Nc1ccc(-c2ccc(F)cc2)cc1` the entry was “inactive”; with `OC1OCCOC1O` (stereo not given), “inactive”; with `CC(=O)NS(=O)(=O)c1ccc(N)cc1`, “inactive”. With `CNC(=S)N(C)C`, the compound was called inactive. Still for that read-out and setting: with `O=c1cc[nH]c(=S)[nH]1` the entry was “inactive”; with `CCCc1ccc(OC)cc1`, “inactive”. As to `CCC(Cc1ccccc1)(C(=O)c1ccc(N2CCOCC2)cc1)N(C)C` (stereo not given), the AC50 is 27.2 µM (active).

For the compound `O=C(Nc1ccccc1)c1ccccc1O`, the compound was called inactive. Still for that read-out and setting: to `COc1cc(NC(=O)CC(C)=O)c(OC)cc1Cl` belongs “inactive”; to `CC(C)(Oc1ccc(C2CC2(Cl)Cl)cc1)C(=O)O` (stereo not given), “inactive”; to `CC(C)(C)c1ccc(OC(=O)c2ccccc2O)cc1`, “inactive”. On to `CCC(CO)CO`, for which the outcome was inactive. On to `Cc1cccc(OCCOc2cccc(C)c2)c1`, for which the result was inactive. Regarding `CCCCCCC(O)CO` (stereo not given), the outcome was inactive. Take `CC1=CC[C@H](C(C)C)C=C1`: the compound was called inactive.
